Laboratory results from PubChem BioAssay AID1159580 (chemical genetic matrix, 2015).
Where “and” joins values, the source holds several entries; their conditions need not be identical. Equal values may be shown once. The whole screen tested about 5,500 compounds, of which about 2,000 (36%) were called active. About 18% were inconclusive and are not listed. Cut-off read from the data, not from the text of the source: active = normalized growth mostly below about 0.91 (no sharp cut-off); inconclusive = no clear call, values can overlap the other calls; inactive = mostly above about 0.92. Some of the results follow.

Experiment: chemical genetic growth profiling, strain panel (AID 1159580);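 note: tested at 20 µM; growth read once vehicle control cultures reached saturation at 30 °C; 1 = growth at the plate median or of vehicle wells; lower values mean less growth of the strain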
Details: S. cerevisiae deletion strains, growth OD

Measured: normalized growth

O=C(CCc1ccc(O)cc1)c1c(O)cc(O)cc1O[C@@H]1O[C@H](CO)[C@@H](O)[C@H](O)[C@H]1O
inactive: locus YAL021C, strain ccr4, active compounds read low 1.01 | locus YAL026C, strain drs2, active compounds read low 1.01 | locus YAL030W, strain snc1, active compounds read low 1.01 | locus YBL061C, strain skt5, active compounds read low 1.02 | locus YBR009C, strain hhf1, active compounds read low 1.02 | locus YBR021W, strain FUR4, active compounds read low 1.01 | locus YBR023C, strain chs3, active compounds read low 1.01 | locus YBR171W, strain sec66, active compounds read low 1.05 | locus YBR229C, strain ROT2, active compounds read low 1.02 | locus YBR231C, strain swc5, active compounds read low 1.02 | locus YBR279W, strain paf1, active compounds read low 1 | locus YCL011C, strain gbp2, active compounds read low 1.02 | locus YCL016C, strain dcc1, active compounds read low 1.02 | locus YCL029C, strain bik1, active compounds read low 0.982 | locus YCL061C, strain MRC1, active compounds read low 1.02 | locus YCL069W, strain vba3, active compounds read low 1.01 | locus YCR088W, strain abp1, active compounds read low 1.01 | locus YDL005C, strain med2, active compounds read low 1.02 | locus YDL035C, strain GPR1, active compounds read low 1.04 | locus YDL040C, strain nat1, active compounds read low 1.01 | locus YDL074C, strain BRE1, active compounds read low 1.05 | locus YDL101C, strain DUN1, active compounds read low 1.02 | locus YDL134C, strain PPH21, active compounds read low 1.06 | locus YDL185W, strain tfp1, active compounds read low 0.993 | locus YDL192W, strain arf1, active compounds read low 0.986 | locus YDR001C, strain nth1, active compounds read low 1.01 | locus YDR069C, strain doa4, active compounds read low 1.03 | locus YDR101C, strain arx1, active compounds read low 0.998 | locus YDR137W, strain rgp1, active compounds read low 0.993 | locus YDR159W, strain sac3, active compounds read low 1.03 | locus YDR162C, strain NBP2, active compounds read low 1.06 | locus YDR195W, strain ref2 0.997 | locus YDR297W, strain sur2, active compounds read low 1.02 | locus YDR318W, strain mcm21, active compounds read low 0.986 | locus YDR334W, strain swr1, active compounds read low 1.02 | locus YDR335W, strain msn5, active compounds read low 1.01 | locus YDR388W, active compounds read low 0.992 | locus YDR392W, strain spt3, active compounds read low 1.02 | locus YDR502C, strain sam2, active compounds read low 0.998 | locus YEL003W, strain gim4, active compounds read low 1.01 | locus YEL037C, strain rad23, active compounds read low 1.01 | locus YEL061C, strain CIN8 (second series), active compounds read low 1.01 | locus YEL061C, strain CIN8, active compounds read low 1.02 | locus YER015W, strain faa2, active compounds read low 1.02 | locus YER016W, strain bim1, active compounds read low 1.01 | locus YER110C, active compounds read low 0.981 | locus YER111C, strain swi4, active compounds read low 1.02 | locus YER155C, strain BEM2 (second series), active compounds read low 1.02 | locus YER155C, strain BEM2, active compounds read low 1 | locus YER167W, strain BCK2, active compounds read low 1.02 | locus YFR010W, strain ubp6, active compounds read low 1.01 | locus YGL078C, strain dbp3, active compounds read low 0.985 | locus YGL086W, strain mad1, active compounds read low 1.01 | locus YGL167C, strain pmr1, active compounds read low 1.03 | locus YGL173C, strain kem1, active compounds read low 1.02 | locus YGL227W, strain vid30, active compounds read low 1.02 | locus YGL240W, strain doc1, active compounds read low 1.02 | locus YGL248W, strain PDE1, active compounds read low 1.03 | locus YGL253W, strain hxk2, active compounds read low 1.02 | locus YGR135W, strain pre9, active compounds read low 1 | locus YGR252W, strain gcn5, active compounds read low 1.01 | locus YHR013C, strain ard1, active compounds read low 1.03 | locus YHR027C, strain rpn1, active compounds read low 1.02 | locus YHR030C, strain SLT2, active compounds read low 1.02 and 0.996 | locus YHR079C, strain IRE1 (second series), active compounds read low 1 | locus YHR079C, strain IRE1, active compounds read low 0.972 | locus YHR094C, strain hxt1, active compounds read low 0.988 | locus YHR129C, strain ARP1, active compounds read low 1.03 | locus YHR142W, strain chs7, active compounds read low 1.02 | locus YHR200W, strain rpn10, active compounds read low 1.02 | locus YIL066C, strain RNR3, active compounds read low 1.05 | locus YIL073C, strain SPO22, active compounds read low 1.01 | locus YIL125W, strain kgd1, active compounds read low 0.986 | locus YIR030C, strain dcg1, active compounds read low 0.973 | locus YJL092W, strain hpr5, active compounds read low 1.02 | locus YJL095W, strain BCK1 (second series), active compounds read low 1.01 | locus YJL095W, strain BCK1, active compounds read low 1.05 and 0.981 | locus YJL115W, strain asf1, active compounds read low 1.01 | locus YJL129C, strain trk1, active compounds read low 1.01 | locus YJL134W, strain LCB3, active compounds read low 1.01 | locus YJL154C, strain vps35, active compounds read low 1.01 | locus YJL164C, strain tpk1, active compounds read low 1.02 | locus YJL166W, strain qcr8, active compounds read low 1.02 | locus YJL168C, strain set2, active compounds read low 0.983 | locus YJL187C, strain SWE1 (second series), active compounds read low 1.03 | locus YJL187C, strain SWE1, active compounds read low 1.04 | locus YJR043C, strain POL32, active compounds read low 1.06 | locus YJR066W, strain TOR1, active compounds read low 0.942
